Source: the supplement of paper PMC12350171
Counter-ions that a name gives are not always drawn. Values without a mark were called inactive.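 How the source made its calls: active = AUC significantly below DMSO controls by Student t-fit with adjusted P under 0.01; inactive = not significantly reduced.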

Tests used:
Assay in all cases: growth AUC normalised to DMSO control (fraction of control); higher = less growth inhibition, active = hit call of the paper
Details in all cases: 20 µM
[1] = system: Haemophilus parainfluenzae
Summary of the method: (§1)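 Pathogens passaged twice anaerobically were inoculated at a starting OD578 of 0.01 into pre-reduced mGAM plates with drug at 20 μM and 1% DMSO, sealed with breathable membranes. Haemophilus parainfluenzae medium was supplemented with hemin and NAD. OD578 was read hourly for 24 h, with three biological replicates. Growth-curve AUC was computed by the trapezoidal rule up to the exponential-to-stationary transition and normalised to DMSO controls on the same plate.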

[2] = system: Salmonella enterica typhimurium
Summary of the method: as §1

[3] = system: Shigella flexneri
Summary of the method: as §1

[4] = system: Vibrio cholerae
Summary of the method: as §1

[5] = system: Yersinia pseudotuberculosis
Summary of the method: as §1

With `CN(C)CCn1nnnc1SCC1=C(C(=O)O)N2C(=O)[C@@H](NC(=O)Cc3csc(N)n3)[C@H]2SC1` [Cefotiam hydrochloride] the “growth AUC normalised to DMSO control” value [1] was 0.0401 (active).
With `Oc1c(Cl)cc(Cl)c2cccnc12` [Chloroxine] the “growth AUC normalised to DMSO control” value [1] was 0.114 (active).
`CS(=O)(=O)c1ccc([C@@H](O)[C@@H](CO)NC(=O)C(Cl)Cl)cc1` [Thiamphenicol] was tested, and the “growth AUC normalised to DMSO control” value [1] was 0.032 (active).
With `CCn1nc(C(=O)O)c(=O)c2cc3c(cc21)OCO3` [Cinoxacin] the “growth AUC normalised to DMSO control” value [1] was 0.294 (active).
For `CCOc1cc(CC(=O)N[C@@H](CC(C)C)c2ccccc2N2CCCCC2)ccc1C(=O)O` [Repaglinide], the “growth AUC normalised to DMSO control” value [1] was 1.08.
With `CC(=O)O[C@H]1C[C@@]2(C)[C@@H](C[C@@H](O)[C@H]3[C@@]4(C)CC[C@@H](O)[C@@H](C)[C@@H]4CC[C@@]32C)/C1=C(\CCC=C(C)C)C(=O)O` [Fusidic acid sodium salt] the “growth AUC normalised to DMSO control” value [1] was 0.345 (active).
`CCN(CC)CCOc1ccc(C(=C(Cl)c2ccccc2)c2ccccc2)cc1` [(Z,E) Clomiphene citrate] was tested, and the “growth AUC normalised to DMSO control” value [1] was 1.02.
`C[N+](C)(CCOc1ccccc1)Cc1ccccc1.O=C([O-])c1cc2ccccc2cc1O` [Bephenium hydroxynaphthoate] was tested, and the “growth AUC normalised to DMSO control” value [1] was 1.04.
`CN(C)CCC=C1c2ccccc2C=Cc2ccccc21` [Cyclobenzaprine hydrochloride] was tested, and the “growth AUC normalised to DMSO control” value [1] was 0.893.
For `CC(C)(CO)[C@@H](O)C(=O)NCCCO` [(D)-Panthenol], the “growth AUC normalised to DMSO control” value [1] was 0.991.
With `Cc1nccn1CC1CCc2c(c3ccccc3n2C)C1=O` (stereo not given) [Ondansetron hydrochloride] the “growth AUC normalised to DMSO control” value [1] was 1.07.
`COC(c1ccccc1)(c1ccccc1)[C@H](Oc1nc(C)cc(C)n1)C(=O)O` [Ambrisentan] was tested, and the “growth AUC normalised to DMSO control” value [1] was 1.05.
For `CC(=O)OCC(=O)[C@@]1(O)CC[C@H]2[C@@H]3CCC4=CC(=O)CC[C@]4(C)[C@H]3[C@@H](O)C[C@@]21C` [Cortisol acetate], the “growth AUC normalised to DMSO control” value [1] was 1.02.
With `OC(c1cc(C(F)(F)F)nc2c(C(F)(F)F)cccc12)C1CCCCN1` (stereo not given) [Mefloquine hydrochloride] the “growth AUC normalised to DMSO control” value [1] was 0.903.
For `CN(C)CCOC(C)(c1ccccc1)c1ccccn1` (stereo not given) [Doxylamine succinate], the “growth AUC normalised to DMSO control” value [1] was 0.989.
For `CN(C)CCOC(=O)COc1ccc(Cl)cc1` [Meclofenoxate hydrochloride], the “growth AUC normalised to DMSO control” value [1] was 0.896.
`C#C[C@]1(O)CC[C@H]2[C@@H]3CCC4=CCCC[C@@H]4[C@H]3CC[C@@]21C` [Lynestrenol] was tested, and the “growth AUC normalised to DMSO control” value [1] was 0.931.
In the case of `CC(=O)[C@@]1(O)CC[C@H]2[C@@H]3C[C@H](C)C4=CC(=O)C=C[C@]4(C)[C@@]3(F)[C@@H](O)C[C@@]21C` [Fluorometholone], the “growth AUC normalised to DMSO control” value [1] is reported as 1.
`CC(NCCC(c1ccccc1)c1ccccc1)c1ccccc1` (stereo not given) [Fendiline hydrochloride] was tested, and the “growth AUC normalised to DMSO control” value [1] was 0.986.
For `Clc1ccccc1CN1CCc2sccc2C1` [Ticlopidine hydrochloride], the “growth AUC normalised to DMSO control” value [1] was 0.972.
`NS(=O)(=O)Cc1noc2ccccc12` [Zonisamide] was tested, and the “growth AUC normalised to DMSO control” value [1] was 0.981.
`CCCCOc1cc(C(=O)OCCN(CC)CC)ccc1N` [Benoxinate hydrochloride] was tested, and the “growth AUC normalised to DMSO control” value [1] was 1.01.
In the case of `CC[C@H](C)[C@H]1O[C@]2(C=C[C@@H]1C)C[C@@H]1C[C@@H](C/C=C(\C)[C@@H](O[C@H]3C[C@H](OC)[C@@H](O[C@H]4C[C@H](OC)[C@@H](O)[C@H](C)O4)[C@H](C)O3)[C@@H](C)/C=C/C=C3\CO[C@@H]4[C@H](O)C(C)=C[C@@H](C(=O)O1)[C@]34O)O2.CO[C@H]1C[C@H](O[C@H]2[C@H](C)O[C@@H](O[C@@H]3/C(C)=C/C[C@@H]4C[C@@H](C[C@]5(C=C[C@H](C)[C@@H](C(C)C)O5)O4)OC(=O)[C@@H]4C=C(C)[C@@H](O)[C@H]5OC/C(=C\C=C\[C@@H]3C)[C@]54O)C[C@@H]2OC)O[C@@H](C)[C@@H]1O` [Avermectin B1], the “growth AUC normalised to DMSO control” value [1] is reported as 0.997, the “growth AUC normalised to DMSO control” value [2] is reported as 1.02 and the “growth AUC normalised to DMSO control” value [3] is reported as 1.03. The “growth AUC normalised to DMSO control” value [4] was 1.02 and the “growth AUC normalised to DMSO control” value [5] was 1.01.
`CC(C)(Oc1ccc(CCNC(=O)c2ccc(Cl)cc2)cc1)C(=O)O` [Bezafibrate] was tested, and the “growth AUC normalised to DMSO control” value [1] was 0.984.
`COc1ccc2[nH]cc(CCNC(C)=O)c2c1` [Melatonin] was tested, and the “growth AUC normalised to DMSO control” value [1] was 0.966.
In the case of `COc1ccc(C(=O)NCc2ccc(OCCN(C)C)cc2)cc1OC` [Itopride], the “growth AUC normalised to DMSO control” value [1] is reported as 0.993.
